Compounds with a hit are over-represented: about 5.3% of the library has one in this group of screens.
ALOX15B inhib: inhibitors of human 15-lipoxygenase 2 (ALOX15B); purified 15hLO-2, xylenol orange hydroperoxide absorbance; Potency, µM (highest dose often 57.1 µM), for the others: at the top dose activity change, negative = inhibition, hits mostly inhibitors; 110,000 compounds, 0.56% hits; further: potency means the concentration at half of the fitted maximal effect; nearly all actives have a fitted effect of over 60% in size
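Read-out: hydroperoxide product oxidises ferrous iron, measured as xylenol orange complex via the 573-to-405 nm absorbance ratio after 30 min. Reaction: 50 nM enzyme, 15 min compound preincubation, 45 uM arachidonic acid, 90 min RT, Hepes pH 7.5 with Triton X-100.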
IMPase inh: IMPase inhibition in cells; CHO-M1 cells, IP1 accumulation, HTRF TR-FRET ratio; P97697; 120,000 tested, under 10 active; AID 901; inhibition (IP1 accumulation), % at 46.1 µM; active means well fitted curve in the direction sought with a large enough effect in the signal ratio, not every such curve was filed as active; inconclusive means small, poorly fitted or top-dose-only effect, or a change in a side signal; inactive means no such curve, though single readings can be large or run the other way; the % refers to the signal ratio;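 further: cells stimulated with carbachol in lithium chloride buffer; plate controls were DMSO basal wells for no effect and reference inhibitor wells for full effect; higher means more IMPase inhibition seen as more IP1 and lower FRET ratio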
Target sequence (P97697 whole entry, looked up): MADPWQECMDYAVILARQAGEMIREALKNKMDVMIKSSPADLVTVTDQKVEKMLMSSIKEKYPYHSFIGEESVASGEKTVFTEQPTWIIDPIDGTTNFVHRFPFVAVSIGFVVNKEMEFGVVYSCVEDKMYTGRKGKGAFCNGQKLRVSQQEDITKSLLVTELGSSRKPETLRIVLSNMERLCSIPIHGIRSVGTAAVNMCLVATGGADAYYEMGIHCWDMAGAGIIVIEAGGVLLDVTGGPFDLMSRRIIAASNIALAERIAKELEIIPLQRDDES
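The IP-One HTRF competitive assay in carbachol-stimulated CHO-M1 cells quantifies cellular IP1. Compounds spanned up to 46 uM final, and activity is expressed as AC50 from concentration-response fits of the ratio and donor data.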
PNC inhibitor: inhibitors of perinucleolar compartment assembly | PC3M PTB-GFP, PNC prevalence imaging, 16 h; stronger effect = lower value | AID 2417 | activity change (PNC), negative = inhibition, % at 10 µM | 140,000 compounds, 3.1% hits;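 active means readout at or below -70, meaning at least 70% loss of cells showing the perinucleolar compartment, a nuclear body marking cancer cells; inconclusive means readout between -30 and a set limit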;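 further: plate controls were DMSO wells for no effect and camptothecin positive control wells for full effect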
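Compounds are pinned in duplicate onto adhered PC3M cells stably expressing GFP-tagged PTB and incubated 16 h at 37 C. Cells are then fixed, nuclei stained with Hoechst, and PNC-positive cells counted.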
ALOX12 inhib: blocks human 12-lipoxygenase activity | purified 12-hLO, xylenol orange hydroperoxide absorbance | P18054 | AID 1452 | 150,000 compounds, 0.12% hits | Potency, µM (highest dose often 57.1 µM), for the others: top-dose activity change, negative = inhibition, actives largely listed as inhibitors; further: potency means the concentration at half of the fitted maximal effect; nearly all actives have a fitted effect of over 55% in size
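Purified human 12hLO (150 nM final) was preincubated with compounds for 15 min at room temperature in 25 mM Hepes pH 7.0, 0.01% Triton X-100, then reacted with 40 uM arachidonic acid for 30 min. Hydroperoxide was detected with ferrous iron/xylenol orange.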
HPGD block: blocks human HPGD enzyme activity. P15428. purified HPGD, NADH fluorescence kinetic, PGE2 substrate. Potency, µM, inactives show at the highest dose activity change, negative = inhibition, usual class: inhibitors. 150,000 compounds, 4.3% hits; active means well fitted inhibition curve with a large enough effect, not every such curve was filed as active; inconclusive means small, poorly fitted or top-dose-only effect, or another doubt; inactive means no such curve, though single readings can be large or run the other way; further: potency means the concentration at half of the fitted maximal effect
Target sequence (P15428 whole entry, looked up): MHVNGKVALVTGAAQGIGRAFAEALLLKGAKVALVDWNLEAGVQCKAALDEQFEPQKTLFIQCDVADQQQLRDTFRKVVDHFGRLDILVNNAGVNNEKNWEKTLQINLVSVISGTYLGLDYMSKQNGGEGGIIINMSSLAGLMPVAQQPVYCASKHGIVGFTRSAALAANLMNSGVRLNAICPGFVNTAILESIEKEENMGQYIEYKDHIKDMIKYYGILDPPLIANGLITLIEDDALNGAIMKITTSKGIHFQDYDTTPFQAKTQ
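20 nM HPGD preincubated 15 min at room temperature with compound in 50 mM Tris-HCl pH 8, 0.01% Tween 20. Started with 1 mM NAD+ and 30 uM prostaglandin E2; NADH fluorescence (360/450 nm) read 5 times over 30-s intervals, last minus first.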
IMPase Li cell: membrane-permeable IMPase blocker, potentiated with lithium | Potency, µM (titrated, usually from 59.4 µM), without a hit: at the top dose activity, negative = IMPase inhibition, actives largely listed as inhibitors | CHO-M1 cells, IP1 TR-FRET (IP-One), carbachol + lithium | 210,000 compounds, 0.35% hits;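 further: IP1 builds up when IMPase is blocked and the TR-FRET signal falls; potency means the concentration at half of the fitted maximal effect; plate controls were basal vehicle for no effect and high inhibitor control for full effect; nearly all actives have a fitted effect of over 50% in size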
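CHO cells stably expressing M1 receptor (2000/well) were cultured 16–30 h, then exposed to compounds with a small lithium addition for 30 min at 37C. IP1 was measured by TR-FRET competition; AC50 from Hill fits.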
Starred values were filed as active, the others as inactive; ? = inconclusive; · = no result given; [ ] = remark or other dose. Unless noted, the call rests on the fitted dose curve; in most records, active means well fitted curve in the direction sought with a large enough effect; inconclusive means small, poorly fitted or top-dose-only effect, or another doubt; inactive means no such curve, though single readings can be large; an effect the other way counts as inactive or inconclusive. Unless noted, on the % scale 0 is the no-effect control and ±100 the full control effect.

SMILES | ALOX15B inhib | IMPase inh | PNC inhibitor | ALOX12 inhib | HPGD block | IMPase Li cell
O=C(c1ccccc1)c1c[nH]c(C(=O)NCCCn2ccnc2)c1 | 1% | 3 | -27 | -2% | -9% | 12%[38.3 µM]
COc1cc(C=O)ccc1OCCSc1ccc(C)cc1 | 3% | 5 | 13 | -4% | 18µM* | -3%[38.3 µM]
COc1ccccc1C(=O)O/N=C(/C)c1ccc(N2C(=O)C3CCCCC3C2=O)cc1 (stereo not drawn) | -4% | 9 | 22 | 0% | 25µM* | 18%[38.3 µM]
O=C(Nc1nc2c(cc3c4c(cccc42)CC3)s1)c1ccccc1Cl | · | -12 | 34 | -2% | ? | 9%
CCOc1ccc(C2/C(=C(/O)c3ccc(F)cc3)C(=O)C(=O)N2CCCN(C)C)cc1 (stereo not drawn) | 5%[2.29 µM] | -15 | -4 | 5% | -10% | 10%[38.3 µM]
CC(=O)Nc1ccc2c(c1)nc1n2CCSC1 | -1% | -2 | 35 | -2% | -9% | -7%[38.3 µM]
COc1ccccc1N/C(=N/S(=O)(=O)c1ccc(C)cc1)c1ccc(Cl)cc1 | -2% | 9 | 14 | -9% | -1% | 30%[38.3 µM]
C=C1C(=O)C=C2CN(C(=O)c3ccccc3)[C@@](Cc3ccc(OC)cc3)(C(=O)OC)[C@@H]12 | 7% | · | · | -24% | 7.1µM* | 21%
NC(=O)C1CCN(C(=O)Nc2ccccc2)CC1 | 4% | · | -13 | -1% | -13% | ·
O=C(NCc1ccc2c(c1)OCO2)c1cccs1 | -2% | 2 | -26 | 3% | 28µM* | -5%[38.3 µM]
O=C(OCC(=O)N1c2ccccc2Sc2ccccc21)C1CC(=O)N(Cc2ccco2)C1 (stereo not drawn) | -12% | -8 | -21 | 1% | -12% | -3%[38.3 µM]
CC(c1ccco1)N(C(=O)c1ccccc1NS(=O)(=O)c1cccc([N+](=O)[O-])c1)c1ccccn1 (stereo not drawn) | · | · | -102* | 2% | -1% | 10%
Clc1ccc(OCc2nn3c(C4CCCCC4)nnc3s2)c(Cl)c1 | 26% | -5 | -82* | -10% | 2.8µM* | -6%[38.3 µM]
CN(C)c1ccc(/C=C/C(=O)c2ccccc2)cc1[N+](=O)[O-] | · | · | -28 | 1% | 14µM* | 6%
Cc1ccc(-c2cc(-c3ccc(C)o3)nc(N)c2C#N)cc1 | ? | -3 | 7 | 16µM* | ? | -5%[38.3 µM]
CC1CCCCC1NC(=O)CN1C(=O)CSc2cc(S(=O)(=O)N3CCCCCC3)ccc21 (stereo not drawn) | · | · | 30 | 2% | -2% | 1%
CC(/C=N/NC(=O)c1ccco1)=C\c1ccccc1 | · | · | · | · | · | 1%
COc1ccc(S(=O)(=O)N(C(C)=O)c2ccc3oc(=O)sc3c2)cc1 | -23% | 8 | 4 | 8.9µM* | 20µM* | 0%[38.3 µM]
CC1CCN(CCc2nc3cc(NC(=O)Nc4ccccc4)ccc3n2C)CC1 | 57% | 8 | -2 | 3% | -7% | 16%[38.3 µM]
Cc1c(C(Nc2ccccn2)c2ccc(Cl)cc2)c(=O)n(-c2ccccc2)n1C (stereo not drawn) | 30% | 1 | 17 | -16% | -17% | -6%[38.3 µM]
CN(Cc1ccccc1)c1ccc(S(=O)(=O)N2CCC(C(=O)O)CC2)cc1[N+](=O)[O-] | · | · | · | · | · | 2%
CCn1c(CNc2ccc(F)cc2)nnc1SCC(=O)OC1CCCCC1 | -3% | 2 | -114* | -4% | 16µM* | -7%[38.3 µM]
N#CC1=C(N)C(C#N)(C#N)[C@H](c2ccncc2)[C@H]2CN(C(=O)OCc3ccccc3)CC=C12 | · | -3 | -100* | -7% | -25% | 4%
Cc1ccc(N(CC(=O)N/N=C/c2cc(C)n(-c3ccccc3)c2C)S(C)(=O)=O)c(C)c1 | -1% | 6 | 15 | -6% | -6% | 13%[38.3 µM]
CCCCN1CCc2[nH]c(=S)[nH]c(=O)c2C1 | · | -7 | 46 | -2% | ? | 6%
SMILES | ALOX15B inhib | IMPase inh | PNC inhibitor | ALOX12 inhib | HPGD block | IMPase Li cell
O=C(c1ccc2ccccc2c1)C1CCCN(C(=O)c2noc3c2CCCC3)C1 (stereo not drawn) | · | · | · | · | · | 24%
Cn1c(N)c(C(=O)COC(=O)c2ccc(S(=O)(=O)N3CCCCC3)cc2)c(=O)n(C)c1=O | · | · | · | · | · | 7%
CCOC(=O)Cc1csc(NC(=O)C2C3C=CC(C3)C2C(=O)O)n1 (stereo not drawn) | -2% | 1 | -107* | 4% | -8% | 6%[38.3 µM]
COc1ccc(C2C(C(=O)c3ccc(C)o3)=C(O)C(=O)N2c2cc(C)on2)cc1OC (stereo not drawn) | 4% | ? | 0 | 7% | -18% | 10µM*
O=[N+]([O-])c1cccc2ccc(/C=C/c3ccc(F)cc3)nc12 | · | · | -114* | -12% | -9% | 0%
Cc1ccc(C(=O)CC(=O)c2cccc(F)c2)c(O)c1 | -3% | -1 | 7 | -28% | 14µM* | 16%[38.3 µM]
Cn1c(SCC(=O)NCc2ccco2)nnc1-c1ccccc1 | · | 0 | 31 | -3% | -6% | 1%
CC1=C(C(=O)N(C)C)C(c2ccc(C)s2)NC(=S)N1 (stereo not drawn) | · | · | · | · | · | -10%
CC(C)OC(=O)CSc1nnc(-c2cnccn2)n1C | · | -10 | -91* | -4% | -14% | -4%
Cc1nc2ccc(C(=O)c3ccccc3)cc2[nH]1 | 6% | 0 | 3 | -5% | 18µM* | 12%[38.3 µM]
CSCCC(NC(=O)c1ccccc1)C(=O)N/N=C(\C)c1ccccc1 (stereo not drawn) | · | 4 | -14 | 3% | 2% | 2%
CCN(CC)c1ccc(NC(=O)c2cc(OC)cc(OC)c2)c(C)c1 | -3% | 19 | -89* | -2% | -7% | 34%[38.3 µM]
C=C(C)CSc1nc(N)c(C#N)c(-c2ccc(C)cc2)c1C#N | ? | -4 | 2 | -1% | 14µM* | -26%[38.3 µM]
COc1cccc(-n2nnc3c(=O)n(Cc4c(F)cccc4Cl)cnc32)c1 | · | 0 | 6 | -2% | 28µM* | 2%
O=C(COc1ccc2ccccc2c1)NNC(=O)Cc1ccccc1 | · | · | 2 | -1% | -6% | ?

Assay outcomes: PubChem, National Center for Advancing Translational Sciences (NCATS)
